The values below come from PubChem BioAssay (EPA / NIEHS).

Records with an inconclusive call do not appear. Active and inactive are the calls of the source. Rule for the calls: active = hit-call score of the fitted dose curve at least 0.9, where 1 is the maximum; inconclusive = response in the unintended direction; inactive = score below 0.9.

Sequence of human Opioid Receptor Delta 1 (Opiate D1), OPRD1 (gene 4985) (P41143 whole entry, looked up): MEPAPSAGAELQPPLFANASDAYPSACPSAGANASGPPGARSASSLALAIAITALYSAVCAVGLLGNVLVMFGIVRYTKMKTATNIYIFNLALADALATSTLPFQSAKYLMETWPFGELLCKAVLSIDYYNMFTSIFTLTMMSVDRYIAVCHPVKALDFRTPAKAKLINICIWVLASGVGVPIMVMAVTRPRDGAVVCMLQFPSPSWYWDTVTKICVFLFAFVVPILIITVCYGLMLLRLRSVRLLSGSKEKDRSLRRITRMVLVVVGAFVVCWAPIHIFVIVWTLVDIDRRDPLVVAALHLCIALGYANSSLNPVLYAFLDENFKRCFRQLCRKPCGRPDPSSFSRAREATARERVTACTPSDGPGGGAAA

For the first test, the target named is human Opioid Receptor Delta 1 (Opiate D1), OPRD1 (gene 4985) (UniProt P41143). Nature of the test: NVS_GPCR_hOpiate_D1: NovaScreen (NVS) G Protein-Coupled Receptor Assay for human Opioid Receptor Delta 1 (Opiate D1) (AID 2283280). The method, boiled down:
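Membrane preparations from CHO cells bearing the human receptor were incubated 1 h with test chemical, and bound radioligand was counted after filtration. Actives from 25 uM duplicate screening were retested in concentration-response.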
Consider `CCCCCCCCCCCCc1ccccc1S(=O)(=O)O`, for which the AC50 is 7.58 µM (active).

For the compound `Cc1oc(-c2ccccc2)nc1CCOc1ccc(C[C@H](Nc2ccccc2C(=O)c2ccccc2)C(=O)O)cc1`, the AC50 was 12.8 µM (active).

`CCCOc1sc(C(=O)N2CCC(c3cc(CN)ccc3F)CC2)c(C)c1Br`: the half-maximal activity concentration (AC50) was 9.25 µM (active).

As to `CC(=O)NC1(c2cccc(F)c2)CCN(CC[C@@]2(c3ccc(Cl)c(Cl)c3)CN(c3ccccc3)C(=O)CO2)CC1`, the outcome was inactive.

As to `CCc1nn(C2CCCCC2)c2cc(C3(C#N)CCC(C(=O)O)CC3)ccc12` (stereo unspecified), the result was inactive.

With `CC[C@H](C)[C@@H](C(=O)O)n1sc2ccccc2c1=O`, the outcome was inactive.

Regarding `NC(=O)N1C(=O)C(C(=O)c2cc(Cl)cs2)c2cc(F)c(Cl)cc21` (stereo unspecified), the call was inactive.

On to `CCN(CC)CCNc1ccc(CNC=O)c2sc3ccc(OC)cc3c(=O)c12`, for which the result was inactive.

Take `CC[C@H](c1ccc(O)cc1)[C@@H](CC)c1ccc(O)cc1`: the AC50 was 8.04 µM (active).

For a further test, the target named is human Purinergic Receptor P2Y, P2RY1 (gene 5028) (UniProt P47900). Kind of test: NVS_GPCR_hPY2: NovaScreen (NVS) G Protein-Coupled Receptor Assay for human Purinergic Receptor P2Y (AID 2283281). In outline: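 Filtration scintillation readout of radioligand displacement on U937 extract, measured 1 h post-dosing. Single 25 uM duplicate screen, then singleton concentration series to 50 uM for chemicals passing threshold; DMSO as baseline.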
Sequence of human Purinergic Receptor P2Y, P2RY1 (gene 5028) (P47900 whole entry, looked up): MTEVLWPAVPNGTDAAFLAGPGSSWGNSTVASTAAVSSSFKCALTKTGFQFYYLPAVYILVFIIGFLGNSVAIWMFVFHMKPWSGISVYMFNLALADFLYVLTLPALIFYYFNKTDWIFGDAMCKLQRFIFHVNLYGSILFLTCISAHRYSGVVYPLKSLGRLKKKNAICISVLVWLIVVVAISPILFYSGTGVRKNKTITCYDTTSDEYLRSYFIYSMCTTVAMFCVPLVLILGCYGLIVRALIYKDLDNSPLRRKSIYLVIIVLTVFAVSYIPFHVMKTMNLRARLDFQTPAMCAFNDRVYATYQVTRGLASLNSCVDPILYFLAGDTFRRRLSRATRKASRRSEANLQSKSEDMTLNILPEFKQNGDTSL
As for `CCCCCCCCCCCCc1ccccc1S(=O)(=O)O`, the AC50 is 12.3 µM (active).

As to `C#C[C@]1(O)CC[C@H]2[C@@H]3CCC4=CC(=O)CC[C@@H]4[C@H]3CC[C@@]21C`, the compound was classed as inactive.

Regarding `NC(=O)N1C(=O)C(C(=O)c2cc(Cl)cs2)c2cc(F)c(Cl)cc21` (stereo unspecified), the compound was called inactive.

Another test deals with human Thromboxane A2 Receptor (TXA2), TBXA2R (gene 6915) (UniProt P21731). Kind of test: NVS_GPCR_hTXA2: NovaScreen (NVS) G Protein-Coupled Receptor Assay for human Thromboxane A2 Receptor (TXA2) (AID 2283282).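 Note: actives reduce bound radioligand signal relative to DMSO baseline.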 In outline: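 Biochem binding, human platelets, cell-free; competitive radioligand displacement; 1 h; filter radiodetection. 25 uM duplicate primary, conc. series secondary; DMSO neg. ctrl.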
Sequence of human Thromboxane A2 Receptor (TXA2), TBXA2R (gene 6915) (P21731 whole entry, looked up): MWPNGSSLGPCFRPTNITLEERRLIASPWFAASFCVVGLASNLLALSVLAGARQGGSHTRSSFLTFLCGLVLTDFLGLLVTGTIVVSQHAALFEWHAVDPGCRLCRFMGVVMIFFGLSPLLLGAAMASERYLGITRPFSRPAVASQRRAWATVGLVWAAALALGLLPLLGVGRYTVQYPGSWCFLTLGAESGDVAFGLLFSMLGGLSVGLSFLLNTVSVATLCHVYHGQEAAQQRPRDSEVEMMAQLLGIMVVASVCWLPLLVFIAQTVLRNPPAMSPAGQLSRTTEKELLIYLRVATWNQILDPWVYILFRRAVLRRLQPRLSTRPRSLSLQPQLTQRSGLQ
With `CCCCCCCCCCCCc1ccccc1S(=O)(=O)O`, the AC50 was 12.1 µM (active).

`CCCCC(CC)COC(=O)CCCCC(=O)OCc1ccccc1` (stereo unspecified): the AC50 was 12.7 µM (active).

Consider `Cc1oc(-c2ccccc2)nc1CCOc1ccc(C[C@H](Nc2ccccc2C(=O)c2ccccc2)C(=O)O)cc1`, for which the AC50 was 3.52 µM (active).

As to `CCCOc1sc(C(=O)N2CCC(c3cc(CN)ccc3F)CC2)c(C)c1Br`, the call was inactive.

Turning to `Nc1cccc2c(N)cccc12`, the compound was classed as inactive.

Consider `CC[C@H](C)[C@@H](C(=O)O)n1sc2ccccc2c1=O`, for which the outcome was inactive.

For the compound `NC(=O)N1C(=O)C(C(=O)c2cc(Cl)cs2)c2cc(F)c(Cl)cc21` (stereo unspecified), the AC50 is 0.961 µM (active).

Consider `CCCCC(CC)COC(=O)CCCCC(=O)OCC(CC)CCCC` (stereo unspecified), for which the AC50 is 13.8 µM (active).

As for `C=C(C)C(=O)OCCC(F)(F)C(F)(F)C(F)(F)C(F)(F)C(F)(F)C(F)(F)F`, the result was inactive.

For orientation: AC50 means the midpoint of the concentration-response curve, whichever way the signal moves.
